Bioassay records from PubChem.
ELG1 DNA repair: qHTS screen for small molecules that inhibit ELG1-dependent DNA repair in human embryonic kidney (HEK293T) cells expressing luciferase-tagged ELG1 | HEK293T ELG1-luciferase reporter, luminescence, 16 h; DNA damage induced by 5-fluorouridine | Potency, µM (series often up to 46.1 µM), hits mostly inhibitors | hit rate 2.3% among 330,000; also: nearly all actives have a fitted effect of over 55% in size
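Overnight (16 hr) co-exposure of 2,000 cells/well to 5-fluorouridine and compound at 37 °C preceded detection. Luciferase was quantified via ONE-Glo luminescence; loss of signal denotes inhibition.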
IL2 activator: qHTS of IL-2 Activators | IL-2 activation reporter assay, cell-based qHTS; stimulated with anti-CD3/CD4/CD28 beads; in transgenic mouse T cells | activation, % (series mostly up to about 46 µM) | hit rate 0.065% among 360,000; in the data active = activation above about 50%; inconclusive = mostly about 30% to 49%
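Readout: EGFP and DsRed signals by fluorescent plate cytometry. Unstimulated transgenic mouse T cells received compound 60 min before antibody-bead stimulation, then incubated 18 h at 37 degrees C.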
BRCA1 expr up: qHTS Assay to Identify Small Molecule Activators of BRCA1 Expression | MCF7-BRCA1-FFLuc reporter, luminescence, 48 h; response scale: scaled: vehicle 0%, 10 µM genistein 100% | Potency, µM (top dose mostly 46.1 µM), actives largely listed as activators | hit rate 1.1% among 380,000 | AID 624202, 2012; also: nearly all actives have a fitted effect of over 80% in size
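Using MCF7 cells harboring a BRCA1 firefly luciferase reporter, plated 2 h before compound pinning, the screen measured luminescence after 48 h incubation. Responses were normalized to DMSO and 10 microM genistein, then fitted for concentration-effect.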
Nrf2 ARE act: qHTS of Nrf2 Activators; AREc32 ARE-luciferase reporter (MCF7-derived line), luminescence, 24 h; Potency, µM (doses to about 46.1 µM), actives largely listed as activators; hit rate 0.31% among 410,000; AID 624171, 2012; also: nearly all actives have a fitted effect of over 65% in size
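Each well held 1000 AREc32 cells, which were incubated with compound for 24 hr at 37 deg C after overnight attachment, and ARE reporter activity was quantified by firefly luciferase luminescence.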
Numbers stand for hits. Compounds with a hit are over-represented: about 3.1% of the library has one in this group of screens. Unless noted, calls follow the shape of the dose curve; as a rule, active = well fitted curve in the direction sought with a large enough effect; inconclusive = small, poorly fitted or top-dose-only effect, or another doubt; inactive = no such curve, though single readings can be large; an effect the other way counts as inactive or inconclusive.

How did Cn1c(CN2CCOCC2)nnc1SCC(=O)Nc1ccc([N+](=O)[O-])cc1O do in these assays?
ELG1 DNA repair: 13µM; IL2 activator: inactive; BRCA1 expr up: inactive; Nrf2 ARE act: inactive

What do the screens show for `O=C(O)c1ccc(N/N=C/c2cccc3nccnc23)cc1`?
ELG1 DNA repair: inconclusive; IL2 activator: inactive; BRCA1 expr up: 12.6µM; Nrf2 ARE act: inactive

What do the screens show for `Cc1cccc(N2CCN(C(=O)C3CCN(S(=O)(=O)N4CCOCC4)CC3)CC2)c1C`?
ELG1 DNA repair: 18µM; IL2 activator: inactive; BRCA1 expr up: inactive; Nrf2 ARE act: inactive

How did CC1=C(C(=O)Nc2ccccc2)C(c2ccc(C)o2)n2c(s/c(=C/c3ccccc3)c2=O)=N1 (configuration not stated) do in these assays?
ELG1 DNA repair: 20.6µM; IL2 activator: inactive; BRCA1 expr up: inactive; Nrf2 ARE act: inactive

What do the screens show for `N#C/C(=C(/O)c1ccc(Cl)c([N+](=O)[O-])c1)c1nc2ccccc2[nH]1`?
ELG1 DNA repair: 8.2µM; IL2 activator: inactive; BRCA1 expr up: inactive; Nrf2 ARE act: inactive

How did Cc1ccc(NC(=O)c2oc3ccccc3c2COC(C)C)cc1S(=O)(=O)N1CCOCC1 do in these assays?
ELG1 DNA repair: 18.3µM; IL2 activator: inactive; BRCA1 expr up: inactive; Nrf2 ARE act: inactive

Results for CCC(C(=O)NCCc1ccccc1)n1nc(C)c2sc3ccccc3c2c1=O (configuration not stated) ?
Nrf2 ARE act: inactive

How did CCCN(CC1CC1)C(=O)CSc1nnc(-c2cc(-c3cccs3)nc3ccccc23)o1 do in these assays?
ELG1 DNA repair: 9.2µM; IL2 activator: inactive; BRCA1 expr up: inactive; Nrf2 ARE act: inactive

What do the screens show for `O=C(N/N=C/c1cccnc1)c1ccccc1Br`?
ELG1 DNA repair: inactive; IL2 activator: inactive; BRCA1 expr up: inactive; Nrf2 ARE act: inactive

Results for CCOc1c(O)ccc(/C=C2\SC(=S)NC2=O)c1[N+](=O)[O-] ?
ELG1 DNA repair: inactive; IL2 activator: inactive; BRCA1 expr up: 11µM; Nrf2 ARE act: inactive

What do the screens show for `C/C(Cl)=C/Cn1c(NCCN(C)C)nc2c1c(=O)n(C)c(=O)n2C`?
ELG1 DNA repair: inactive; IL2 activator: inactive; BRCA1 expr up: inactive; Nrf2 ARE act: inactive

Results for COc1cccc(CN2C(=O)c3ccccc3Sc3ccc(C(=O)NCCc4ccc(Cl)cc4)cc32)c1 ?
BRCA1 expr up: inactive; Nrf2 ARE act: inactive

Results for Cc1sc2ncnc(N3CCC(C(=O)Nc4ccc(OC(F)F)c(Cl)c4)CC3)c2c1C ?
ELG1 DNA repair: 10.3µM; IL2 activator: inactive; BRCA1 expr up: inactive; Nrf2 ARE act: inactive

Results for CC(O)CNc1nc2c(c(=O)n(C)c(=O)n2C)n1C/C=C/c1ccccc1 (configuration not stated) ?
ELG1 DNA repair: 23µM; IL2 activator: inactive; BRCA1 expr up: inactive; Nrf2 ARE act: inactive

Results for COc1cc(OC)cc(C(=O)Nc2nc(-c3ccccc3)c(-c3ccccc3)o2)c1 ?
ELG1 DNA repair: 13µM; IL2 activator: inactive; BRCA1 expr up: inactive; Nrf2 ARE act: inactive

How did COc1cc(-c2nc(-c3cccc(Cl)c3)c(-c3ccccc3)[nH]2)cc(OC)c1OC do in these assays?
Nrf2 ARE act: inactive

Results for Cc1[nH]c2ccccc2c1/C=N/Nc1nc(Nc2ccc(F)cc2)nc(N2CCOCC2)n1 ?
ELG1 DNA repair: 21µM; IL2 activator: inactive; BRCA1 expr up: inactive; Nrf2 ARE act: inactive

What do the screens show for `CC(C)Nc1nc(NCCOc2ccccc2)c2sccc2n1`?
IL2 activator: inactive; BRCA1 expr up: inactive; Nrf2 ARE act: inactive

Results for COc1cc(-c2nc3ccccc3s2)ccc1O ?
ELG1 DNA repair: inconclusive; IL2 activator: inactive; BRCA1 expr up: inactive; Nrf2 ARE act: 6.3µM

Results for N#CC1(C#N)CC(C=O)=C(N)C1(C#N)CC(=O)C12CC3CC(CC(C3)C1)C2 (configuration not stated) ?
ELG1 DNA repair: 16µM; IL2 activator: inactive; BRCA1 expr up: inactive; Nrf2 ARE act: inconclusive

How did Cc1ccc(Cl)cc1N1CCN(C(=O)Cn2cnc3sc(C)c(S(=O)(=O)N4CCC(C)CC4)c3c2=O)CC1 do in these assays?
BRCA1 expr up: inactive; Nrf2 ARE act: inactive

Results for COc1ccccc1N1CCN(C(=O)C(CCSC)NS(=O)(=O)c2ccc3c(c2)oc(=O)n3C)CC1 (configuration not stated) ?
Nrf2 ARE act: inactive

Results for COc1ccc(C(=O)COC(=O)c2cc(=O)[nH]c3ccccc23)c(OC)c1 ?
ELG1 DNA repair: inconclusive; IL2 activator: inactive; BRCA1 expr up: 13µM; Nrf2 ARE act: inactive

What do the screens show for `COc1cccc(CNC(=O)CN2C(=O)CCn3nc(-c4cn(C)c5ccccc45)cc32)c1OC`?
Nrf2 ARE act: inactive

What do the screens show for `Cc1ccc(SCc2cn3cc(Cl)ccc3n2)cc1`?
ELG1 DNA repair: inconclusive; IL2 activator: inactive; BRCA1 expr up: 10µM; Nrf2 ARE act: inactive

What do the screens show for `COCCNC(=O)CSc1nnc(-c2ccc(OC)c(OC)c2)c(-c2ccc(OC)c(OC)c2)n1`?
Nrf2 ARE act: inactive

How did Cc1ccc(C(=O)NCCc2ccc(S(N)(=O)=O)cc2)cc1-n1cnc2cccnc21 do in these assays?
Nrf2 ARE act: inactive

What do the screens show for `CCN(CC)CCOC(=O)c1ccc(NC(=O)c2cc3cccc(OC)c3oc2=O)cc1`?
Nrf2 ARE act: inactive

What do the screens show for `Cn1c(=O)c(=O)n(C)c2cc(NS(=O)(=O)c3ccc(Br)cc3)c(Cl)cc21`?
Nrf2 ARE act: inactive

What do the screens show for `O=C(N/N=C/c1ccc([N+](=O)[O-])cc1)c1ccc(NS(=O)(=O)c2cccs2)cc1`?
ELG1 DNA repair: inactive; IL2 activator: inactive; BRCA1 expr up: inactive; Nrf2 ARE act: inactive

How did CN(C)S(=O)(=O)N1CCC(Oc2cccc(C(=O)NC3CCCCC3)c2)CC1 do in these assays?
ELG1 DNA repair: inactive; IL2 activator: inactive; BRCA1 expr up: inactive; Nrf2 ARE act: inactive

How did Clc1ccccc1CSc1nnc(-c2ccncc2)o1 do in these assays?
ELG1 DNA repair: inconclusive; IL2 activator: inactive; BRCA1 expr up: 8.9µM; Nrf2 ARE act: inactive

Results for CCOC(=O)c1c(C)[nH]c(C)c1S(=O)(=O)N(C)CC(=O)N1CCN(c2cccc(Cl)c2)CC1 ?
Nrf2 ARE act: inactive

Results for O=C(NCCc1ccccc1)c1cnc2sc(N3CCCCC3)nn2c1=O ?
Nrf2 ARE act: inactive

How did COc1ccc(CCNC(=O)CN2C(=O)NC(c3ccccc3)(c3ccccc3)C2=O)cc1 do in these assays?
ELG1 DNA repair: 26µM; IL2 activator: inactive; BRCA1 expr up: inactive; Nrf2 ARE act: inactive

How did CN(C(=O)C(C)(C)C)C1c2c(ccc3ccccc23)OCC1CO (configuration not stated) do in these assays?
ELG1 DNA repair: inactive; IL2 activator: inactive; BRCA1 expr up: inactive; Nrf2 ARE act: inactive

How did CC(C)Cc1cc(C(=O)NCc2cccnc2)no1 do in these assays?
ELG1 DNA repair: inconclusive; IL2 activator: inactive; BRCA1 expr up: inactive; Nrf2 ARE act: inactive

What do the screens show for `O=C1COc2ccc(C(=O)COC(=O)/C=C/c3ccco3)cc2N1`?
ELG1 DNA repair: inactive; IL2 activator: inactive; BRCA1 expr up: inactive; Nrf2 ARE act: 2.2µM

Results for CC(CNC(=O)c1ccc2nc(Cc3ccccc3)oc2c1)c1ccccc1 (configuration not stated) ?
Nrf2 ARE act: inactive

What do the screens show for `Cc1ccc(N2C(=O)c3ccccc3NC2c2ccccc2O)cc1` (configuration not stated)?
ELG1 DNA repair: inconclusive; IL2 activator: inactive; BRCA1 expr up: 1.6µM; Nrf2 ARE act: inactive
